Only a selection was taken, and hits are over-represented in it overall.
GIRK2 act: activators of NPY4-receptor-primed GIRK2 channels, summary, cell-based, HEK293, thallium flux; G protein-activated inward rectifier potassium channel 2 (Homo sapiens), P48051; HEK293 GIRK2/NPY4 cells, thallium flux fluorescence; activation (% efficacy), % for hits at 75 µM; 34,000 tested, under 10 active; AID 1259324, 2017;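 active means primary screen hit, no activity in plain HEK293 cells, and in GIRK2-only cells above 5% efficacy rising with concentration; inactive means the rest, including fluorescent compounds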;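 further: efficacy is normalized control-subtracted fluorescence 15 s after thallium addition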
GluA2 TARP mod: modulators of GluA2-stargazin AMPA receptor complexes, primary screen, cell-based, membrane potential dye; Voltage-dependent calcium channel gamma-2 subunit (Mus musculus) + Glutamate receptor 2 …; HEK293 GluA2+stargazin, membrane potential dye (FDSS), glutamate EC50; hits were called plate by plate, in both directions; calls only at 30 µM; actives 3.5% (n = 40,000); AID 1259245, 2017;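 active means any of four per-well response measures lying three or more SD from its plate-wide compound average, in either direction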
Active calls of the source: *; i = inactive; x = not tested or not shown; + = active, no number; ! = repeats disagree.

SMILES	GIRK2 act	GluA2 TARP mod
Cc1ccccc1-n1c(=S)sc2c(=O)[nH]c(SCC(=O)NCc3ccco3)nc21	x	i
O=C(NCCCn1nc(-c2ccccc2)ccc1=O)c1ccc2c(c1)OCO2	i	i
O=C(c1cccs1)N(C(=O)N1CCCCC1)c1ccc(Cl)cc1	x	+
COc1ccc(S(=O)(=O)Nc2nc(C(=O)Nc3ccc(C(C)C)cc3)cs2)cc1	i	+
COCCn1c(C(=O)Nc2ccccc2)cc2c(=O)n(C)c(=O)n(C)c21	i	i
O=C(NNC(=O)c1cc2ccccc2oc1=O)c1ccc(=O)n(Cc2ccccc2)c1	i	+
CS(=O)(=O)c1ccc(CC(=O)Nc2nc(-c3ccc(Oc4ccccc4)cc3)cs2)cc1	x	i
O=C(CSCc1ccccc1)Nc1cc(-c2cccs2)nn1CCO	i	i
Cc1cccc(C)c1OCC(O)Cn1c(C2CC2)nc2ccccc21 (stereo not drawn)	i	i
O=C(Nc1c2c(nn1-c1ccc(F)cc1)CSC2)C(=O)N1CCCC1	x	+
Cc1ccc(CN2C(=O)NC3(CCN(C(=O)Nc4ccc(Cl)cc4)CC3)C2=O)cc1	i	x
CCOc1ccc(C(=O)Nc2ccc3c(c2)N(C(=O)c2ccccc2)CCC3)cc1OCC	x	i
CCOC(=O)CN1C(=O)CN(C(=O)c2ccccc2)C1=S	x	+
CCCc1cc(=O)[nH]c(SCc2nc(-c3cc(OC)c(OC)c(OC)c3)no2)n1	i	i
CC(=O)c1ccc(NC(=O)CSc2nc(=O)n(CCO)c3c2CCCC3)cc1	i	i
O=C(COc1ccccc1C1CC(c2ccccc2)=NN1C(=O)c1ccccc1)NCCO (stereo not drawn)	x	+
CC(C)(C)n1ncc2c(=O)n(NC(=O)C(c3ccccc3)c3ccccc3)cnc21	i	i
COc1ccccc1CCNC(=O)c1cnn2c(C(F)F)cc(C)nc12	x	+
CSc1nn(CC(=O)Nc2cccc(Cl)c2)c(N)c1S(=O)(=O)c1ccccc1	x	+
O=C(CS(=O)(=O)c1ccc(Cl)s1)Nc1ccc(Oc2ccccc2)cc1	i	i
CC1(C)CC(=O)C2=C(C1)NC1=C(C(=O)c3ccccc31)C2c1ccc(C(F)(F)F)cc1 (stereo not drawn)	x	+
O=C(CCCCn1c(=O)c2ccccc2n(CC(=O)NC2CCCCC2)c1=O)NC1CCCCC1	i	+
COc1ccc(-c2cccc(NC(=O)Nc3ccccc3)c2)nn1	i	i
CCN(C1CCCCC1)S(=O)(=O)c1ccc(C(=O)N2CCN(c3ccccc3)CC2)cc1	i	i
CCOC(=O)c1ccc(-n2c(C)cn3c4c(=O)n(CCN5CCOCC5)c(=O)n(C)c4nc23)cc1	x	i
SMILES	GIRK2 act	GluA2 TARP mod
O=C(NCc1cccnc1)C1CCN(c2ccc(-c3ccc(Cl)cc3)nn2)CC1	i	i
COc1ccc(N2C(=O)C3CC(C)=C(C)CC3C2=O)cc1 (stereo not drawn)	x	i
O=C(CSc1ccc([N+](=O)[O-])cc1[N+](=O)[O-])N1CCOCC1	x	i
Cc1nc2sccn2c1-c1nnc(SCC(=O)N2CCN(c3ccccc3)CC2)n1C	i	i
Cc1nc(N2CCN(c3ccccc3F)CC2)c2c3c(sc2n1)CCCC3	x	i
COc1ccccc1OCC(O)Cn1cnc2ccccc21 (stereo not drawn)	i	i
COc1ccc(-n2nnc(C(=O)OCc3cccc(OC)c3)c2C)cc1	x	i
Cc1ccc(C)c(N2C(=O)N(Cc3ccc(Br)cc3F)C3CS(=O)(=O)CC32)c1 (stereo not drawn)	x	i
CCOC(=O)C(C)Sc1ccnc2c1c(=O)n(C)c(=O)n2C (stereo not drawn)	i	i
Cc1cc(C(F)F)n2ncc(C(=O)NC3CCCCCC3)c2n1	x	i
Cc1cn2c3c(=O)n(Cc4ccccc4F)c(=O)n(C)c3nc2n1CCCN(C)C	i	+
Cc1nn(C2CCS(=O)(=O)C2)c2nc(-c3cccs3)cc(C(=O)Nc3ccc(F)cc3)c12 (stereo not drawn)	i	i
CCn1nccc1C(=O)N1CCN(c2nc3c(C(C)C)cccc3s2)CC1	i	i
O=S(=O)(NCC1CCN(c2ncccn2)CC1)c1c(F)cccc1F	i	i
O=C(Nc1ccc2c(c1)N(C(=O)C1CC1)CC2)c1ccc(Cl)c(Cl)c1	i	+
COc1ccc(S(=O)(=O)N2CCCCCC2)c(C)c1C	x	i
COc1ccc2nc(NC(=O)c3cc(C)no3)sc2c1	i	i
CN1CC(NC(=O)CSc2nnnn2C)CC1=O (stereo not drawn)	i	x
O=C(NCC(c1ccco1)N1CCN(c2ccc(F)cc2)CC1)c1cnccn1 (stereo not drawn)	i	i
CC1=NN(c2ccccc2)C(=O)C1C(=O)c1ccc(S(=O)(=O)N(C)C)cc1 (stereo not drawn)	i	i
COc1ccc(S(=O)(=O)Nc2ccc3c(c2)N(C(=O)C(C)(C)C)CC3)c(C)c1	i	i
CCOc1ccccc1C(=O)NCC1CCN(c2ncccn2)CC1	i	+
O=C(Cn1nc(-n2cccn2)ccc1=O)Nc1ncccn1	i	i
O=C(Nc1c2c(nn1-c1ccccc1)CS(=O)(=O)C2)C(=O)N1CCCCC1	i	i
Cc1cc(NC(=O)C(=O)NCC2CCN(C(C)C)CC2)c2ccccc2n1	i	+
SMILES	GIRK2 act	GluA2 TARP mod
CCN(CC)CCNC(=O)Cc1cc(-c2ccc(F)cc2F)on1	i	i
Cc1onc(-c2ccccc2Cl)c1C(=O)N1CCC(c2ccsc2)CC1	i	+
COc1ccc(S(=O)(=O)NCC(C)(O)CCSC)cc1Cl (stereo not drawn)	i	+
CN(C)c1ccc(C(=O)Nc2nnc(-c3cccs3)o2)cc1	x	+
O=C(NCC#CCN1CCc2ccccc2C1)c1ccc(Br)o1	i	i
Cc1cccc(S(=O)(=O)Nc2cccc(N3CCCS3(=O)=O)c2)c1	x	i
CCSc1n[nH]c(N)c1S(=O)(=O)c1ccccc1	i	i
CCOc1ccc(OCCNC(=O)c2cc3cccc(OCC)c3oc2=O)cc1	i	i
Cc1cc([N+](=O)[O-])ccc1NC(=O)c1ccc(=O)n(Cc2cccc([N+](=O)[O-])c2)c1	i	+
CS(=O)(=O)N1CCCc2ccc(NC(=O)C(=O)NCCCO)cc21	i	i
Cc1cc(=O)n(CC(=O)N2CCN(CCc3ccccc3)CC2)cn1	i	x
COc1ccc(Nc2nc(N3CCCC3)c3ccccc3n2)cc1	x	+
CCOC(=O)Cn1c(=O)c2c(nc3n(-c4cc(C)ccc4C)c(C)cn23)n(C)c1=O	x	i
CCOC(=O)N1CCc2nc(NC(=O)c3cccs3)sc2C1	i	i
COc1ccc(C(=O)/C=C/c2ccccc2Cl)c(OC(=O)N2CCOCC2)c1	x	i
O=C(Oc1ccccc1OC(=O)N1CCOCC1)N1CCOCC1	x	+
Cc1cc(-c2nnc(NC(=O)c3nc4ccccc4s3)o2)nn1C	i	+
Cc1cccnc1NC(=O)c1ccc(=O)n(Cc2cccc([N+](=O)[O-])c2)c1	i	+

Screening results from PubChem.
